# Residue numbers refer to the chain shown, from its start. In all, about 16,000 sequences were measured (“ka relative to ugcaugu”: median about 0.0091, highest 2% from about 0.032 on). Many of the other results were omitted from the sample, so the highest values are more common in it than they were.
# T1: RBFOX1 RRM (Homo sapiens, UniProt Q9NWB1 109-208)
# T1 sequence: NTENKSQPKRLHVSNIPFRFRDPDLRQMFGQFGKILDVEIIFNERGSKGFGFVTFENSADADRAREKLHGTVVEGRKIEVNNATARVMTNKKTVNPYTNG
# B1: UGCGAUA (DNA:RNA)
# RNA: GGGAGACCGGAAUUCAGAUUGUCCUGCGAUAUUAAAUCCCGUCGUAGCCACCA
# DNA 1: CAATCTGAATTCCGGTCTCCC
# DNA 2: TGGTGGCTACGACGGGATT
# B2: UUGAGCA (DNA:RNA)
# RNA: B1 RNA with G26U, C27G, G28A, A29G, U30C
# DNA 1: CAATCTGAATTCCGGTCTCCC
# DNA 2: TGGTGGCTACGACGGGATT
# B3: CUUUUUG (DNA:RNA)
# RNA: B1 RNA with U25C, G26U, C27U, G28U, A29U, A31G
# DNA 1: CAATCTGAATTCCGGTCTCCC
# DNA 2: TGGTGGCTACGACGGGATT
# B4: UCAACCU (DNA:RNA)
# RNA: B1 RNA with G26C, C27A, G28A, A29C, U30C, A31U
# DNA 1: CAATCTGAATTCCGGTCTCCC
# DNA 2: TGGTGGCTACGACGGGATT
# B5: UACCUGU (DNA:RNA)
# RNA: B1 RNA with G26A, G28C, A29U, U30G, A31U
# DNA 1: CAATCTGAATTCCGGTCTCCC
# DNA 2: TGGTGGCTACGACGGGATT
# B6: AGGGCGU (DNA:RNA)
# RNA: B1 RNA with U25A, C27G, A29C, U30G, A31U
# DNA 1: CAATCTGAATTCCGGTCTCCC
# DNA 2: TGGTGGCTACGACGGGATT
# B7: GUUUUGU (DNA:RNA)
# RNA: GGGAGACCGGAAUUCAGAUUGUCCGUUUUGUUUAAAUCCCGUCGUAGCCACCA
# DNA 1: CAATCTGAATTCCGGTCTCCC
# DNA 2: TGGTGGCTACGACGGGATT
# B8: AAUCCAC (DNA:RNA)
# RNA: B7 RNA with G25A, U26A, U28C, U29C, G30A, U31C
# DNA 1: CAATCTGAATTCCGGTCTCCC
# DNA 2: TGGTGGCTACGACGGGATT
# B9: UGGUGCA (DNA:RNA)
# RNA: B1 RNA with C27G, G28U, A29G, U30C
# DNA 1: CAATCTGAATTCCGGTCTCCC
# DNA 2: TGGTGGCTACGACGGGATT
# B10: UGCAGCA (DNA:RNA)
# RNA: B1 RNA with G28A, A29G, U30C
# DNA 1: CAATCTGAATTCCGGTCTCCC
# DNA 2: TGGTGGCTACGACGGGATT
# B11: GGUGCAU (DNA:RNA)
# RNA: B7 RNA with U26G, U28G, U29C, G30A
# DNA 1: CAATCTGAATTCCGGTCTCCC
# DNA 2: TGGTGGCTACGACGGGATT
# B12: UGCAUUG (DNA:RNA)
# RNA: B1 RNA with G28A, A29U, A31G
# DNA 1: CAATCTGAATTCCGGTCTCCC
# DNA 2: TGGTGGCTACGACGGGATT
# B13: CGGUGCA (DNA:RNA)
# RNA: B1 RNA with U25C, C27G, G28U, A29G, U30C
# DNA 1: CAATCTGAATTCCGGTCTCCC
# DNA 2: TGGTGGCTACGACGGGATT
# B14: UGCAUUA (DNA:RNA)
# RNA: B1 RNA with G28A, A29U
# DNA 1: CAATCTGAATTCCGGTCTCCC
# DNA 2: TGGTGGCTACGACGGGATT
# B15: CUGUGCA (DNA:RNA)
# RNA: B7 RNA with G25C, U27G, U29G, G30C, U31A
# DNA 1: CAATCTGAATTCCGGTCTCCC
# DNA 2: TGGTGGCTACGACGGGATT
# B16: UGCUGCA (DNA:RNA)
# RNA: B1 RNA with G28U, A29G, U30C
# DNA 1: CAATCTGAATTCCGGTCTCCC
# DNA 2: TGGTGGCTACGACGGGATT
# B17: UGCAUUC (DNA:RNA)
# RNA: B1 RNA with G28A, A29U, A31C
# DNA 1: CAATCTGAATTCCGGTCTCCC
# DNA 2: TGGTGGCTACGACGGGATT
# B18: GGGUGCA (DNA:RNA)
# RNA: B7 RNA with U26G, U27G, U29G, G30C, U31A
# DNA 1: CAATCTGAATTCCGGTCTCCC
# DNA 2: TGGTGGCTACGACGGGATT
# B19: UCCUGCA (DNA:RNA)
# RNA: B1 RNA with G26C, G28U, A29G, U30C
# DNA 1: CAATCTGAATTCCGGTCTCCC
# DNA 2: TGGTGGCTACGACGGGATT
# B20: CCGUGCA (DNA:RNA)
# RNA: B7 RNA with G25C, U26C, U27G, U29G, G30C, U31A
# DNA 1: CAATCTGAATTCCGGTCTCCC
# DNA 2: TGGTGGCTACGACGGGATT
# B21: CUGUGUG (DNA:RNA)
# RNA: B7 RNA with G25C, U27G, U29G, G30U, U31G
# DNA 1: CAATCTGAATTCCGGTCTCCC
# DNA 2: TGGTGGCTACGACGGGATT
# B22: ACUCAGC (DNA:RNA)
# RNA: B7 RNA with G25A, U26C, U28C, U29A, U31C
# DNA 1: CAATCTGAATTCCGGTCTCCC
# DNA 2: TGGTGGCTACGACGGGATT
# B23: GUAGGCC (DNA:RNA)
# RNA: B7 RNA with U27A, U28G, U29G, G30C, U31C
# DNA 1: CAATCTGAATTCCGGTCTCCC
# DNA 2: TGGTGGCTACGACGGGATT
# B24: UAAAGUG (DNA:RNA)
# RNA: B1 RNA with G26A, C27A, G28A, A29G, A31G
# DNA 1: CAATCTGAATTCCGGTCTCCC
# DNA 2: TGGTGGCTACGACGGGATT
# B25: CACUAAU (DNA:RNA)
# RNA: B7 RNA with G25C, U26A, U27C, U29A, G30A
# DNA 1: CAATCTGAATTCCGGTCTCCC
# DNA 2: TGGTGGCTACGACGGGATT
# B26: UACCGCC (DNA:RNA)
# RNA: B1 RNA with G26A, G28C, A29G, U30C, A31C
# DNA 1: CAATCTGAATTCCGGTCTCCC
# DNA 2: TGGTGGCTACGACGGGATT
# B27: AAUUCUA (DNA:RNA)
# RNA: B7 RNA with G25A, U26A, U29C, G30U, U31A
# DNA 1: CAATCTGAATTCCGGTCTCCC
# DNA 2: TGGTGGCTACGACGGGATT
# B28: UGCAUCG (DNA:RNA)
# RNA: B1 RNA with G28A, A29U, U30C, A31G
# DNA 1: CAATCTGAATTCCGGTCTCCC
# DNA 2: TGGTGGCTACGACGGGATT
# B29: UGCAUCA (DNA:RNA)
# RNA: B1 RNA with G28A, A29U, U30C
# DNA 1: CAATCTGAATTCCGGTCTCCC
# DNA 2: TGGTGGCTACGACGGGATT
# B30: UGCAUCC (DNA:RNA)
# RNA: B1 RNA with G28A, A29U, U30C, A31C
# DNA 1: CAATCTGAATTCCGGTCTCCC
# DNA 2: TGGTGGCTACGACGGGATT
# B31: AGGGCCC (DNA:RNA)
# RNA: B1 RNA with U25A, C27G, A29C, U30C, A31C
# DNA 1: CAATCTGAATTCCGGTCTCCC
# DNA 2: TGGTGGCTACGACGGGATT
# Target: T1, RBFOX1 RRM
# Test: EMSA; HiTS-Eq, 1 nM pool, 10 min; buffer printed only for the single-RNA assays: 10 mM Tris pH 7.5, 150 mM NaCl, 3.4 mM EDTA, 0.001% NP-40, 30 C
# Details: tags: His6 N-terminal (pET28a); label: 5' 32P
# In short: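 A pool of RNA with 7 randomized nucleotides, 5′-radiolabelled and with DNA-annealed flanks, was equilibrated at 1 nM for 10 min in 50 µL with purified RbFox RRM, wild type or mutant, across increasing protein concentrations. Free RNA was separated by 8% native PAGE, excised, reverse-transcribed, barcoded by PCR and sequenced. Relative association constants were obtained from read-count changes of each RNA species versus the control reaction and normalised to the cognate motif.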
row,Binder,binding signal
1,B1,0.017 KA relative to UGCAUGU
2,B2,0.0174 KA relative to UGCAUGU
3,B3,0.0263 KA relative to UGCAUGU
4,B4,0.00233 KA relative to UGCAUGU
5,B5,0.0129 KA relative to UGCAUGU
6,B6,0.0222 KA relative to UGCAUGU
7,B7,0.0195 KA relative to UGCAUGU
8,B8,0.000933 KA relative to UGCAUGU
9,B9,0.0327 KA relative to UGCAUGU
10,B10,0.0136 KA relative to UGCAUGU
11,B11,0.0241 KA relative to UGCAUGU
12,B12,0.0355 KA relative to UGCAUGU
13,B13,0.0194 KA relative to UGCAUGU
14,B14,0.0146 KA relative to UGCAUGU
15,B15,0.0239 KA relative to UGCAUGU
16,B16,0.0343 KA relative to UGCAUGU

row,Binder,binding signal
1,B17,0.0105 KA relative to UGCAUGU
2,B18,0.0415 KA relative to UGCAUGU
3,B19,0.0135 KA relative to UGCAUGU
4,B20,0.017 KA relative to UGCAUGU
5,B21,0.027 KA relative to UGCAUGU
6,B22,0.00534 KA relative to UGCAUGU
7,B23,0.00837 KA relative to UGCAUGU
8,B24,0.00935 KA relative to UGCAUGU
9,B25,0.00175 KA relative to UGCAUGU
10,B26,0.00921 KA relative to UGCAUGU
11,B27,0.00109 KA relative to UGCAUGU
12,B28,0.0295 KA relative to UGCAUGU
13,B29,0.0118 KA relative to UGCAUGU
14,B30,0.0337 KA relative to UGCAUGU
15,B31,0.0184 KA relative to UGCAUGU

# Reference: publication PMC9911399, “Two distinct binding modes provide the RNA-binding protein RbFox with extraordinary sequence specificity”
